# Experimental data published in PubChem BioAssay (EPA / NIEHS).
# Activity calls are given as the source filed them. How the source made its calls: active means hit-call score of the fitted dose curve at least 0.9, where 1 is the maximum; inactive means score below 0.9.
# Assay: APR_HepG2_P-H2AX_1hr: Apredica 1-hour HepG2 Assay for H2AX Phosphorylation (AID 2282673)
# Conditions: high-content imaging, actives raise or lower the signal
# Procedure: APR_HepG2_1hr is a cell-based, multiplexed-readout assay that uses HepG2, a human liver cell line, with measurements taken at 1 hour after chemical dosing in a 384-well plate.APR_HepG2_P-H2AX_1hr is one of 10 assay component(s) measured or calculated from the APR_HepG2_1hr assay. It is designed to make measurements of dna content, a form of viability reporter, as detected with fluorescence intensity signals by HCS Fluorescent Imaging technology.Data from the assay component APR_HepG2_P-H2AX_1hr was analyzed into 1 assay endpoint. This assay endpoint, APR_HepG2_P-H2AX_1hr, was analyzed with bidirectional fitting relative to DMSO as the negative control and baseline of activity. Using a type of viability reporter, measures of protein for gain or loss-of-signal activity can be used to understand the signaling at the pathway-level as they relate to the gene . Furthermore, this assay endpoint can be referred to as a primary readout, because this assay has produced multiple assay endpoints where this one serves a signaling function. To generalize the intended target to other relatable targets, this assay endpoint is annotated to the dna binding intended target family, where the subfamily is cellular response to DNA damage stimulus.
# Cells were treated with dimethyl sulfoxide (DMSO) as a solvent control at a final concentration of 0.5% v/v or with compounds in DMSO with a resulting final DMSO concentration of 0.5% v/v. Compound treatment was done at concentrations of 0.39, 0.78, 1.56, 3.12, 6.24, 12.5, 25, 50, 100, and 200 uM in duplicate on each plate. Cells were treated with compounds for 1, 24, or 72 hr. Carbonyl […] m-chloro-phenylhydrazone (CCCP) and taxol were used as positive controls for mitochondrial function and cytoskeletal stability, respectively; DMSO served as the negative control for this experiment. Cells were fixed by the direct addition of 50 uL formaldehyde in Hank's Balanced Salt Solution (HBSS) to a final concentration of 3.7%. After incubation in the fixation medium for 30 min at room temperature (293-298 K), cells were rinsed twice with HBSS and treated with cell permeabilization buffer (16 uL of 0.5% Triton X-100) for 10 min at room temperature (293-298 K) before labeling. For mitochondrial membrane potential and mitochondrial measurements, pre-fixed cells were incubated with 50 uL of MitoTracker Red CMXRos (Invitrogen) at a concentration of 250 nM for 30 min before fixation. In the remaining cases, post-fixed cells were labeled by incubation with a multiplexed mixture of primary antibodies in HBSS for 60 min at room temperature (293-298 K) to detect immunoreactivity of c-Jun (1:500), phospho-histone H3 (1:100), phospho-histone H2A.x (1:200), p53 (1:400), alpha-tubulin (1:200) and Hoechst 33342 (2 ug/mL). Cells were labeled for multiplexed imaging on two separate plates: a) Hoechst 33342, MitoTracker Red, phospho-histone H3, and alpha-tubulin, and b) Hoechst 33342, phospho-histone H2A.x, and c-Jun. A final rinse with HBSS (50 uL) was performed before analysis. The primary and secondary antibodies for the proteins were phospho-histone H3 (rabbit anti-phospho-histone H3 and FITC-donkey anti-rabbit IgG), phospho-histone H2A.x (mouse anti-phospho-histone H2A.x and FITC-donkey anti-mouse IgG), c-Jun (rabbit anti-phospho-c-Jun and Cy3-donkey anti-rabbit IgG), p53 (sheep anti-p53 and Cy5-donkey anti-sheep IgG), alpha-tubulin (mouse anti-alpha-tubulin and Cy5-donkey anti-mouse IgG). These antibodies are available as the CellCiphr HepG2 assay kit (Millipore).Digital images of each well were captured using a Cellomics ArrayScan VTI (Thermo Scientific Cellomics) (0.8 NA objective, 0.63x optical coupler, and XF-93 filter set) at 20x magnification. The images were acquired using the autofocus feature of the ArrayScan instrument, which entails the following steps. First, the camera focuses on channel 1 (Hoechst 33342), where nuclei are identified. Second, a Z offset of 1 um is used for capturing mitochondria (MitoTracker Red). […]
SMILES,outcome,AC50
CCOc1cc(C(C)(C)C)ccc1C1COC(c2c(F)cccc2F)=N1 (stereo not given),inactive,–
Cn1c(-c2ccccc2)cc(-c2ccccc2)[n+]1C,inactive,–
N#Cc1c[nH]cc1-c1cccc2c1OC(F)(F)O2,inactive,–
Cc1ccc(N=CN(C)C=Nc2ccc(C)cc2C)c(C)c1,inactive,–
CC(C)Oc1cccc(NC(=O)c2ccccc2C(F)(F)F)c1,inactive,–
CC1(C)C(C(=O)OC(C#N)c2cccc(Oc3ccccc3)c2)C1(C)C (stereo not given),inactive,–
CC(C)C1(C)N=C(c2ncccc2C(=O)O)NC1=O (stereo not given),inactive,–
COc1cc(Cl)c(OC)cc1Cl,inactive,–
COC(=O)NS(=O)(=O)c1ccc(N)cc1,inactive,–
COP(=S)(OC)Oc1ccc([N+](=O)[O-])c(C)c1,inactive,–
CC(C)Nc1nc(Cl)nc(NC(C)C)n1,inactive,–
CC1(C)CON(Cc2ccccc2Cl)C1=O,inactive,–
N#CN=C1SCCN1Cc1ccc(Cl)nc1,inactive,–
CCSC(=O)N1CCCCCC1,inactive,–
COCc1cnc(C2=NC(C)(C(C)C)C(=O)N2)c(C(=O)O)c1 (stereo not given),inactive,–
CC(C)(C)C(=O)C(Oc1ccc(Cl)cc1)n1cncn1 (stereo not given),inactive,–
CCNP(=S)(OC)O/C(C)=C/C(=O)OC(C)C (stereo not given),inactive,–
CN=C=S,inactive,–
Cc1nc(N(C)C)nc(OC(=O)N(C)C)c1C,inactive,–
CSC(=O)c1c(C(F)F)nc(C(F)(F)F)c(C(=O)SC)c1CC(C)C,inactive,–

SMILES,outcome,AC50
Nc1c(Cl)c(Cl)nc(C(=O)O)c1Cl,inactive,–
COC(=O)N(C(=O)N1CO[C@@]2(C(=O)OC)Cc3cc(Cl)ccc3C2=N1)c1ccc(OC(F)(F)F)cc1,inactive,–
CCOc1nc(C(Cl)(Cl)Cl)ns1,inactive,–
CNC(=O)Oc1cccc2ccccc12,–,57.9 µM (active)
CCOc1nc(F)cc2nc(S(=O)(=O)Nc3c(Cl)cccc3Cl)nn12,inactive,–
CCN(CC)c1nc(C)cc(OP(=S)(OC)OC)n1,inactive,–
CC1(C)CCC(=Cc2ccc(Cl)cc2)C1(O)Cn1cncn1 (stereo not given),inactive,–
CO/N=C(/C1=NOCCO1)c1ccccc1Oc1ncnc(Oc2ccccc2Cl)c1F,inactive,–
CCCCOCN(C(=O)CCl)c1c(CC)cccc1CC,inactive,–
CN/C(=N\[N+](=O)[O-])NCc1cnc(Cl)s1,inactive,–
CCC(C)n1c(=O)[nH]c(C)c(Br)c1=O (stereo not given),inactive,–
COc1cc(OC)nc(NC(=O)NS(=O)(=O)c2ncccc2OCC(F)(F)F)n1,inactive,–
CCOC(=O)C(C)OC(=O)c1cc(Oc2ccc(C(F)(F)F)cc2Cl)ccc1[N+](=O)[O-] (stereo not given),inactive,–
COC(=O)c1c(C(F)F)nc(C(F)(F)F)c(C2=NCCS2)c1CC(C)C,inactive,–
COCC(C)N(C(=O)CCl)c1c(C)csc1C (stereo not given),inactive,–
CCCCC(O)(Cn1cncn1)c1ccc(Cl)cc1Cl (stereo not given),inactive,–
OC(c1ccc(Cl)cc1)(c1ccc(Cl)cc1)C(Cl)(Cl)Cl,–,90.1 µM (active)
CC(C)=CC1C(C(=O)OCc2coc(Cc3ccccc3)c2)C1(C)C (stereo not given),inactive,–
CS(=O)(=O)c1cc(C(F)(F)F)ccc1C(=O)c1cnoc1C1CC1,inactive,–
CS(=O)(=O)c1ccc(C(=O)C2C(=O)CCCC2=O)c([N+](=O)[O-])c1,inactive,–
